From PubChem BioAssay (NCI)
The panel holds about 83,000 compounds, 20% with a hit somewhere; the sample as a whole holds those more often.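 Note: values are percent growth. 100 is the growth of untreated cells, values between 100 and 0 indicate rising inhibition; between -100 and 0 indicates cell death.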 Values without a mark were called inactive. The source made the active and inactive calls. Rule for the calls: active = growth percent below 10; inactive = the rest.

Legend:
Test in all cases: NCI-60 one-dose screen, 48 h (100 = growth as untreated, 0 = no growth, -100 = all killed)
Conditions in all cases: 10 µM unless noted
[1] = tested on: HCT-15 colon
[2] = tested on: HT29 colon
[3] = tested on: SNB-75 CNS
[4] = tested on: SNB-19 CNS
[5] = tested on: U251 CNS
[6] = tested on: PC-3 prostate
[7] = tested on: SK-MEL-5 melanoma
[8] = tested on: UACC-62 melanoma
[9] = tested on: LOX IMVI melanoma
[10] = tested on: SK-MEL-28 melanoma
[11] = tested on: SK-MEL-2 melanoma
[12] = tested on: EKVX NSCLC
[13] = tested on: SN12C renal
[14] = tested on: UO-31 renal
[15] = tested on: TK-10 renal
[16] = tested on: ACHN renal
[17] = tested on: CAKI-1 renal
[18] = tested on: A498 renal
[19] = tested on: CCRF-CEM leukemia
[20] = tested on: MOLT-4 leukemia

| Structure (SMILES) | growth [1] | growth [2] | growth [3] | growth [4] | growth [5] | growth [6] | growth [7] | growth [8] | growth [9] | growth [10] | growth [11] | growth [12] | growth [13] | growth [14] | growth [15] | growth [16] | growth [17] | growth [18] | growth [19] | growth [20] |
| --- | --- | --- | --- | --- | --- | --- | --- | --- | --- | --- | --- | --- | --- | --- | --- | --- | --- | --- | --- | --- |
| CC1(C)CC2=C3C=C[C@@H]4[C@@]5(C)CC[C@H](O)C(C)(C)[C@@H]5CC[C@@]4(C)[C@]3(C)CC[C@@]2(C(=O)O)CC1=O | 28% | 35.7% | 16.8% | 68.9% | 32.3% | 45% | 25.3% | 53.6% | 46.9% | 30.9% | 37.1% | 61.4% | 54.4% | 16.5% | 33.5% | 13% | 28.2% | 57% | 25.2% | 44.2% |
| CS(=O)(=O)Cc1cnc(C2OCCO2)s1 | 109% | 91.1% | 91.2% | 112% | 96.5% | 92.2% | 97.8% | 106% | 100% | 105% | 122% | 99% | 114% | 92% | 93.8% | 96.8% | 97.7% | 116% | 138% | 140% |
| C=C1C(=O)O[C@H]2[C@H]1CC/C(Cn1cc(-c3cc(C(F)(F)F)cc(C(F)(F)F)c3)nn1)=C\CC[C@@]1(C)O[C@@H]21 | -90.6% (active) | -86% (active) | -96.6% (active) | -80.3% (active) | -97.6% (active) | -81% (active) | -99.5% (active) | -76.6% (active) | -87.1% (active) | -82.7% (active) | -84.1% (active) | -97.1% (active) | -77.5% (active) | -96.3% (active) | -99.4% (active) | -92.6% (active) | -95.3% (active) | -94.5% (active) | -32.9% (active) | -28.2% (active) |
| Fc1ccc2c(c1)c(-c1nc(-c3c[nH]c4ncccc34)cs1)cn2CCCN1CCOCC1 | 24.5% | 12.9% | 41.2% | 62.7% | 30.4% | 31.9% | 43.7% | 69.5% | 33.1% | 75.4% | 60.5% | 55.9% | 73.9% | 31.5% | 66.9% | 42.2% | 56.2% | 51% | 21.8% | 24.8% |
| O=C1/C=C/[C@@H](O)[C@@H]2C[C@@H](O)C[C@H]2/C=C/CCC[C@H](CCOCc2ccccc2)O1 | 8.84% (active) | -23.2% (active) | 33.2% | 33.1% | 18.4% | 16.5% | -88.3% (active) | 6.3% (active) | -59.7% (active) | -2.95% (active) | -24.1% (active) | 1.3% (active) | 10.6% | 12.2% | -17.6% (active) | 5.36% (active) | -28.2% (active) | -28.5% (active) | 27.5% | 7.56% (active) |
| COc1ccc(Cl)cc1Nc1nc(C(F)(F)F)ccc1C(=O)N/N=C/c1ccccc1Cl | 0.947% (active) | 9.32% (active) | 50% | 9.47% (active) | -25.8% (active) | 5.53% (active) | 3.59% (active) | 8.19% (active) | -13.6% (active) | 32.5% | -7.25% (active) | -0.149% (active) | 0.596% (active) | 2.9% (active) | 15.6% | 3.39% (active) | 11.5% | 28.1% | 7.11% (active) | 3.07% (active) |
| Nc1c(C(=O)Nc2ccccn2)sc2nc3c(cc12)C(O)CCC3 (stereo not given) | 23.1% | 11.8% | 12.7% | 20.9% | 19% | 16.3% | 20.3% | 18.7% | 36.6% | 46.6% | 43.8% | 42.1% | 44.3% | 43.6% | 47.4% | 46.2% | 28.9% | 3.12% (active) | 6.62% (active) | 34% |
| Cn1cc(-c2nc(-c3c[nH]c4ccncc34)cs2)c2cc(Br)ccc21 | -85.4% (active) | -81.9% (active) | -97% (active) | -76% (active) | -84.1% (active) | -86.4% (active) | -47.9% (active) | -86.7% (active) | -90% (active) | -91.3% (active) | -57.7% (active) | -75.3% (active) | -74.4% (active) | -91.2% (active) | -84% (active) | -98.9% (active) | -77.2% (active) | -78% (active) | -43.4% (active) | -66.4% (active) |
| Cc1ccc(S(=O)(=O)n2cc(C3C(Cl)C(=O)N3c3ccc(N4CCOCC4=O)cc3)c3ccccc32)cc1 (stereo not given) | 28% | 56.6% | 31.1% | 70.8% | 48.7% | 43.5% | 43.8% | 51.3% | 34.2% | 69.3% | 74.7% | 72.6% | 44.5% | 37.6% | 88% | 71.4% | 24.9% | 65.8% | 29.5% | 47.5% |
| O=C1c2cc3c(cc2-c2c1c1ccc(Cl)cc1c(=O)n2C[C@H](O)CO)OCO3 | 4.59% (active) | 0.971% (active) | -9.59% (active) | 14.1% | 0.379% (active) | 6.95% (active) | -96.6% (active) | -62% (active) | -31.9% (active) | -6.11% (active) | -9.57% (active) | 4.75% (active) | 10.1% | -85.6% (active) | 14.6% | -72.2% (active) | -35.3% (active) | -79.1% (active) | 9.33% (active) | -17.2% (active) |
| O=C(/C=C/C12c3ccccc3C(c3ccccc31)C1C(=O)NC(=O)C12)c1ccccn1 (stereo not given) | -1.54% (active) | 0.981% (active) | 26.5% | 1.14% (active) | -28.9% (active) | 16.3% | 3.65% (active) | -48.4% (active) | -60.5% (active) | -33.2% (active) | 7.36% (active) | 19.6% | 17.2% | 6.89% (active) | 7.71% (active) | 1.3% (active) | 16.9% | -3.11% (active) | -16.1% (active) | -2.05% (active) |
| Cc1nc2sc(C(=O)Nc3ccc(Cl)cc3)c(N)c2cc1C(O)c1ccccc1 (stereo not given) | 28.9% | 25% | 26.5% | 41.2% | 32.8% | 21.9% | 30.4% | 17.7% | 33.4% | 57.5% | 56.6% | 44.2% | 40.6% | 47.9% | 60.3% | 33.4% | 47.5% | 13.5% | 13.4% | 17.8% |
| COCC[C@H]1CCC/C=C/[C@@H]2C[C@H](O)C[C@H]2[C@H](O)/C=C/C(=O)O1 | 9.76% (active) | -13.8% (active) | 33.9% | 30.2% | 15.5% | 20.5% | -92% (active) | 21.7% | -62.3% (active) | 0.149% (active) | -3.55% (active) | 4.95% (active) | 8.16% (active) | 10.9% | -38.5% (active) | 4.75% (active) | -18.6% (active) | -31.1% (active) | 17.6% | 7.61% (active) |
